Compounds without any hit were thinned out: in the full panel of roughly 83,000, 20% have a hit.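 Testing used 96-well plates and a 48-hour single-concentration exposure. Example: -40 means 40% of the starting cells died.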 Activity calls are given as the source filed them. The calls were made as follows: active = growth percent below 10; inactive = the rest.
Assays:
Test in all cases: NCI-60 one-dose screen, 48 h (100 = growth as untreated, 0 = no growth, -100 = all killed)
Details in all cases: 10 µM unless noted
HCT-15 colon = tested on: HCT-15 colon
HT29 colon = tested on: HT29 colon
SNB-75 CNS = tested on: SNB-75 CNS
SNB-19 CNS = tested on: SNB-19 CNS
U251 CNS = tested on: U251 CNS
PC-3 prostate = tested on: PC-3 prostate
SK-MEL-5 melanoma = tested on: SK-MEL-5 melanoma
UACC-62 melanoma = tested on: UACC-62 melanoma
LOX IMVI melanoma = tested on: LOX IMVI melanoma
SK-MEL-28 melanoma = tested on: SK-MEL-28 melanoma
SK-MEL-2 melanoma = tested on: SK-MEL-2 melanoma
EKVX NSCLC = tested on: EKVX NSCLC
SN12C renal = tested on: SN12C renal
UO-31 renal = tested on: UO-31 renal
TK-10 renal = tested on: TK-10 renal
ACHN renal = tested on: ACHN renal
CAKI-1 renal = tested on: CAKI-1 renal
A498 renal = tested on: A498 renal
CCRF-CEM leukemia = tested on: CCRF-CEM leukemia
MOLT-4 leukemia = tested on: MOLT-4 leukemia

Measured: growth

O=C(c1ccccc1)C1OC1C(=O)c1ccccc1 (stereo not given)
inactive: HCT-15 colon 13.1% | SNB-75 CNS 11.1% | SNB-19 CNS 92.9% | U251 CNS 28.1% | PC-3 prostate 51% | SK-MEL-5 melanoma 37.7% | UACC-62 melanoma 46.8% | SK-MEL-28 melanoma 49.2% | SK-MEL-2 melanoma 34% | EKVX NSCLC 81.3% | SN12C renal 28.2% | UO-31 renal 60.1% | TK-10 renal 36.9% | ACHN renal 33.1% | CAKI-1 renal 14.6% | A498 renal 95.6% | CCRF-CEM leukemia 12.1% | MOLT-4 leukemia 45.6%
active: HT29 colon 10% | LOX IMVI melanoma 2.54%

COc1cc(Nc2ncccc2/C=C/C(=O)c2cc(OC)c(OC)c(OC)c2)cc(OC)c1OC
inactive: HCT-15 colon 74.2% | HT29 colon 67.8% | SNB-75 CNS 67.9% | SNB-19 CNS 80.2% | U251 CNS 50.8% | PC-3 prostate 74.1% | SK-MEL-5 melanoma 53.9% | UACC-62 melanoma 65.8% | LOX IMVI melanoma 17.1% | SK-MEL-28 melanoma 90.5% | SK-MEL-2 melanoma 78.3% | EKVX NSCLC 90.5% | SN12C renal 79.3% | UO-31 renal 65.6% | TK-10 renal 121% | ACHN renal 76.1% | CAKI-1 renal 72% | A498 renal 84.9% | CCRF-CEM leukemia 40.8% | MOLT-4 leukemia 70.9%

Cn1cnc([N+](=O)[O-])c1S(=O)(=O)Oc1ccccc1
inactive: HCT-15 colon 55% | HT29 colon 88.7% | SNB-75 CNS 103% | SNB-19 CNS 102% | U251 CNS 90.5% | PC-3 prostate 86.5% | SK-MEL-5 melanoma 99.6% | UACC-62 melanoma 99.4% | LOX IMVI melanoma 59.5% | SK-MEL-28 melanoma 106% | SK-MEL-2 melanoma 98.2% | EKVX NSCLC 103% | SN12C renal 99.2% | UO-31 renal 75.1% | TK-10 renal 101% | ACHN renal 17.1% | CAKI-1 renal 62.9% | A498 renal 108% | MOLT-4 leukemia 76.5%
active: CCRF-CEM leukemia 6.29%

c1cc(C2CCCCC2)ccc1-c1cnc2nonc2n1
inactive: SNB-75 CNS 26.6% | SNB-19 CNS 37.2% | U251 CNS 21.6% | PC-3 prostate 23.9% | SK-MEL-5 melanoma 22.6% | SK-MEL-28 melanoma 65.5% | EKVX NSCLC 37.3% | SN12C renal 19.5% | UO-31 renal 29% | TK-10 renal 15.6% | ACHN renal 34.6% | CAKI-1 renal 34.2%
active: HCT-15 colon 9.57% | HT29 colon 3.11% | UACC-62 melanoma 8.73% | LOX IMVI melanoma 2.13% | SK-MEL-2 melanoma 8.16% | A498 renal 9.62% | CCRF-CEM leukemia 3.66% | MOLT-4 leukemia -5.4%

CC(C)=CC[C@@H]1CC2(CC=C(C)C)C(=O)C(OC3(C(=O)c4ccccc4)C(=O)C4(CC=C(C)C)C[C@@H](CC=C(C)C)C(C)(C)C(CC=C(C)C)(C4=O)C3=O)(C(=O)c3ccccc3)C(=O)C(CC=C(C)C)(C2=O)C1(C)C (stereo not given in full)
active: HCT-15 colon 5.15% | HT29 colon -16.1% | U251 CNS 5.76% | PC-3 prostate -17.3% | SK-MEL-5 melanoma -77.5% | UACC-62 melanoma -71.3% | LOX IMVI melanoma 1.63% | SK-MEL-2 melanoma -46.8% | EKVX NSCLC 2.26% | SN12C renal -17.9% | UO-31 renal -7.33% | TK-10 renal 3.06% | ACHN renal 4.64% | A498 renal -58% | CCRF-CEM leukemia 3.78% | MOLT-4 leukemia -11.9%
inactive: SNB-75 CNS 37.6% | SNB-19 CNS 11.6% | SK-MEL-28 melanoma 14.9% | CAKI-1 renal 11.5%

C=CCCCCOc1cccc(/C=C2\N=C3SCCCN3C2=O)c1
inactive: HCT-15 colon 90% | HT29 colon 90.1% | SNB-75 CNS 91.1% | SNB-19 CNS 99.9% | U251 CNS 92.7% | PC-3 prostate 95.3% | SK-MEL-5 melanoma 99% | UACC-62 melanoma 87.6% | LOX IMVI melanoma 88.7% | SK-MEL-28 melanoma 108% | SK-MEL-2 melanoma 91.3% | EKVX NSCLC 95.9% | SN12C renal 89.8% | UO-31 renal 76.6% | TK-10 renal 99.4% | ACHN renal 99.2% | CAKI-1 renal 92.6% | A498 renal 82.9% | CCRF-CEM leukemia 121% | MOLT-4 leukemia 96.9%

CCOC(=O)Nc1ccc2nc(Sc3ccc(Cl)cc3)sc2c1
inactive: HCT-15 colon 25.5% | HT29 colon 19.4% | SNB-19 CNS 48.3% | U251 CNS 36.1% | PC-3 prostate 34.3% | UACC-62 melanoma 33.8% | LOX IMVI melanoma 47.9% | SK-MEL-28 melanoma 38.1% | SK-MEL-2 melanoma 46.8% | EKVX NSCLC 57.6% | SN12C renal 40.4% | UO-31 renal 43.9% | TK-10 renal 53.1% | ACHN renal 61.5% | CAKI-1 renal 19.2% | A498 renal 58% | CCRF-CEM leukemia 20.2% | MOLT-4 leukemia 37.8%
active: SNB-75 CNS -12% | SK-MEL-5 melanoma 6.76%

O=c1c2cc(Br)cc(Br)c2nc(-c2ccc(Cl)cc2)n1/N=C/c1cccc(F)c1
inactive: HCT-15 colon 75.2% | HT29 colon 62.1% | SNB-19 CNS 57.6% | U251 CNS 43.3% | PC-3 prostate 67% | SK-MEL-5 melanoma 70.9% | UACC-62 melanoma 74.6% | LOX IMVI melanoma 62.4% | SK-MEL-28 melanoma 85.1% | SK-MEL-2 melanoma 59.8% | EKVX NSCLC 59.2% | SN12C renal 53.5% | UO-31 renal 19.7% | TK-10 renal 22.3% | ACHN renal 10.8% | CAKI-1 renal 14.5% | A498 renal 101% | CCRF-CEM leukemia 48.8% | MOLT-4 leukemia 64.8%
active: SNB-75 CNS -0.938%

COc1cnc2c(c1)C(=O)c1c-2n(CCCNC(C)C)c(=O)c2cc(Cl)ccc12
active: HCT-15 colon -47.2% | HT29 colon -90.6% | SNB-19 CNS -23.2% | U251 CNS -86.6% | PC-3 prostate -51.7% | SK-MEL-5 melanoma -81.3% | UACC-62 melanoma -62.8% | LOX IMVI melanoma -88.1% | SK-MEL-28 melanoma -89.7% | EKVX NSCLC -32.7% | UO-31 renal -81.7% | TK-10 renal -89.1% | ACHN renal -100% | A498 renal -2.79% | CCRF-CEM leukemia -41.1% | MOLT-4 leukemia -47%
inactive: SNB-75 CNS 10.4% | SK-MEL-2 melanoma 70.2% | SN12C renal 17.3% | CAKI-1 renal 28.8%

CC(=O)Oc1ccccc1C(=O)Nc1ncc([N+](=O)[O-])s1
inactive: HCT-15 colon 32.3% | HT29 colon 44.9% | SNB-75 CNS 46.4% | SNB-19 CNS 41.7% | U251 CNS 39.2% | PC-3 prostate 10.1% | SK-MEL-5 melanoma 22.8% | LOX IMVI melanoma 23.4% | SK-MEL-28 melanoma 49.3% | EKVX NSCLC 34.7% | SN12C renal 15.4% | UO-31 renal 16.2% | TK-10 renal 19.4% | ACHN renal 55.8% | CAKI-1 renal 10.7% | CCRF-CEM leukemia 13.9%
active: UACC-62 melanoma 1.31% | SK-MEL-2 melanoma -30.1% | A498 renal -40.2% | MOLT-4 leukemia -9.45%

CCCCCCCCN(CCCCCCCC)C(=O)CCl
inactive: HCT-15 colon 96.1% | HT29 colon 114% | SNB-75 CNS 95.4% | SNB-19 CNS 97.5% | U251 CNS 101% | PC-3 prostate 85.6% | SK-MEL-5 melanoma 88.6% | UACC-62 melanoma 82.9% | SK-MEL-28 melanoma 110% | SK-MEL-2 melanoma 108% | EKVX NSCLC 108% | SN12C renal 93.8% | UO-31 renal 73.3% | TK-10 renal 108% | ACHN renal 100% | CAKI-1 renal 44.9% | A498 renal 99.8% | MOLT-4 leukemia 90.6%
active: LOX IMVI melanoma -63.3% | CCRF-CEM leukemia -33.4%

S=C(S)Oc1cccc2cccnc12
inactive: HCT-15 colon 105% | HT29 colon 98% | SNB-75 CNS 87% | SNB-19 CNS 107% | U251 CNS 105% | PC-3 prostate 84.7% | SK-MEL-5 melanoma 110% | UACC-62 melanoma 96.4% | LOX IMVI melanoma 98.9% | SK-MEL-28 melanoma 109% | SK-MEL-2 melanoma 105% | EKVX NSCLC 115% | SN12C renal 89.8% | UO-31 renal 62.2% | TK-10 renal 100% | ACHN renal 96.2% | CAKI-1 renal 91.7% | A498 renal 105% | CCRF-CEM leukemia 103% | MOLT-4 leukemia 83.6%

CCN(CC)CCNC(=O)C(F)(F)C(F)(F)C(F)(F)F
inactive: HCT-15 colon 100% | HT29 colon 115% | SNB-75 CNS 97.2% | SNB-19 CNS 116% | U251 CNS 104% | PC-3 prostate 96% | SK-MEL-5 melanoma 105% | UACC-62 melanoma 107% | LOX IMVI melanoma 104% | SK-MEL-28 melanoma 115% | SK-MEL-2 melanoma 106% | EKVX NSCLC 102% | SN12C renal 108% | UO-31 renal 89.9% | TK-10 renal 108% | ACHN renal 101% | CAKI-1 renal 94.6% | A498 renal 102% | CCRF-CEM leukemia 100% | MOLT-4 leukemia 109%

C=C(c1ccc(C(=O)NCCCn2ccnc2)cc1)c1cc2c(cc1C)C(C)(C)CCC2(C)C
active: PC-3 prostate -6.2% | SK-MEL-5 melanoma 0.58% | LOX IMVI melanoma -25.7% | SK-MEL-28 melanoma 6.96% | UO-31 renal -20.4% | ACHN renal -16.6% | CAKI-1 renal -35.6%
inactive: HCT-15 colon 21.1% | HT29 colon 16.1% | SNB-75 CNS 41.4% | SNB-19 CNS 48.4% | U251 CNS 12.1% | UACC-62 melanoma 66.7% | SK-MEL-2 melanoma 55.9% | EKVX NSCLC 27.1% | SN12C renal 19.5% | TK-10 renal 84.9% | A498 renal 116% | CCRF-CEM leukemia 13.5% | MOLT-4 leukemia 11.1%
